Our source for the Potency, activity and activity change, negative = inhibition values is PubChem BioAssay (NCATS).

Values joined by “and” are separate entries in the source; they are usually repeats but may differ in a detail not shown here. Equal values may be shown once. Records with an inconclusive call do not appear. Active and inactive are the calls of the source. Unless noted, calls follow the shape of the dose curve; as a rule, active = well fitted curve in the direction sought with a large enough effect; inconclusive = small, poorly fitted or top-dose-only effect, or another doubt; inactive = no such curve, though single readings can be large; an effect the other way counts as inactive or inconclusive.

Assay [1] is described as follows: Primary qHTS for inhibitors of nuclear receptor binding SET domain protein 2 (NSD2) in an RCH-ACV wild type WT cells (2C) (AID 1645877). Also: nearly all actives have a fitted effect of over 70% in size. Also: potency is read from the fitted curve at half-maximal effect.
The target in assay [2] is Catechol O-methyltransferase (Homo sapiens) (UniProt P21964). Kind of assay: Confirmatory Screen for Target Class Profiling of Small Molecule Inhibitors of Methyltransferases (AID 1745852; calls by dose curve; also: potency is read from the fitted curve at half-maximal effect; as to activity change, negative = inhibition: % is scaled to controls: 0 for no effect and ±100 for the full control effect). Particulars: MTase-Glo luminescence, SAH detection, recombinant enzyme; measured here: COMT max response; stronger effect = lower value.
Catechol O-methyltransferase (Homo sapiens), sequence (P21964 whole entry, looked up): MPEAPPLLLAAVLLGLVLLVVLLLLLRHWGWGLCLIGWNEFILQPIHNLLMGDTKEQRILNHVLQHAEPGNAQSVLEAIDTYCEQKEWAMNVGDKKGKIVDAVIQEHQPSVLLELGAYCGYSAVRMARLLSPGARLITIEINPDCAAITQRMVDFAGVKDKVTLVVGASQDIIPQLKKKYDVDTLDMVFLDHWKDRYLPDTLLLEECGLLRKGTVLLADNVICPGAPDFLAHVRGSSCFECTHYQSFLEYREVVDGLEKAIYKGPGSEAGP
In assay [3] the target is Guanidinoacetate N-methyltransferase (Homo sapiens) (UniProt Q14353). Described as above. Conditions: activity change, negative = inhibition: at 57.3 µM (top of the series) unless noted.
For assay [4], the target named is Nicotinamide N-methyltransferase (Homo sapiens) (UniProt P40261). The assay is described as above. Conditions: MTase-Glo luminescence, SAH detection, recombinant enzyme; measured here: NNMT max response; stronger effect = lower value.
Nicotinamide N-methyltransferase (Homo sapiens), sequence (P40261 whole entry, looked up): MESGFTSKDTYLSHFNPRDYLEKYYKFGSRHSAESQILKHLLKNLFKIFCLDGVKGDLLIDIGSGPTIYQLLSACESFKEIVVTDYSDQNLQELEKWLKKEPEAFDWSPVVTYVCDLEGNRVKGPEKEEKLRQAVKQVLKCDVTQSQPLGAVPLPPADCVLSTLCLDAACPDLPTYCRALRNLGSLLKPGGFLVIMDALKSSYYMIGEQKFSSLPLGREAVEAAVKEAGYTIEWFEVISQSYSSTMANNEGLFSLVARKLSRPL
Assay [5] addresses Phenylethanolamine N-methyltransferase (Homo sapiens) (UniProt P11086). Described as above. Conditions: MTase-Glo luminescence, SAH detection, recombinant enzyme; measured here: PNMT max response; stronger effect = lower value.
Assay [6] addresses Glutathione peroxidase 1 (Homo sapiens) (UniProt P07203). Kind of assay: Primary qHTS Assay for Inhibitors of Recombinant Selenoprotein Glutathione Peroxidase 1 (GPX1) (AID 1845191). Also: nearly all actives have a fitted effect of over 65% in size. The essentials: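 GPX1 10 nM, GR 100 nM, GSH 1 mM, NADPH 0.5 mM, CHP 0.5 mM (final). 30-min cpd preincubation, RT. Ex340/Em450 read t=0, t=15 min.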
In general terms: qHTS replaces the single test concentration by a dilution series.

Assay [7] concerns the target Phospholipid hydroperoxide glutathione peroxidase GPX4 (Homo sapiens) (UniProt P36969). Kind of assay: Primary qHTS Assay for Inhibitors of Recombinant Selenoprotein Glutathione Peroxidase 4 (GPX4) (AID 1845192). Also: % is scaled to controls: 0 for no effect and ±100 for the full control effect; nearly all actives have a fitted effect of over 65% in size. Put shortly:
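qHTS, GR-coupled: GPX4 200 nM + cpd 30 min RT → GSH 1 mM, NADPH 0.5 mM, GR 100 nM → CHP 0.5 mM start; fluor 340/450 at t0 and t15 min; no-enzyme wells as control.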

The target of assay [8] is Luciferin 4-monooxygenase (Photinus pyralis) (UniProt P08659). Kind of assay: Primary firefly luciferase (FLuc) qHTS assay for identification of artifact compounds. (AID 1845220). Also: nearly all actives have a fitted effect of over 60% in size.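 As to activity change, negative = inhibition: plate controls were DMSO vehicle for no effect and no enzyme for full effect.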 Put shortly: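 qHTS, 15 min compound preincubation with substrate (10 uM luciferin, 10 uM ATP) at RT, then 10 nM FLuc; 5 min; luminescence; % inhibition vs no-enzyme/DMSO controls, 4-parameter Hill fit.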

Assay [9] is described as follows: Primary fluorescence-based thiol-reactive (MSTI) qHTS assay for identification of artifact compounds. (AID 1845221). Also: nearly all actives have a fitted effect of over 65% in size. Also: potency is read from the fitted curve at half-maximal effect. Put shortly: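 Thiol-reactive compounds detected by quenching of 4 uM MSTI fluorescence (525/598 nm) after 1 h room-temperature dark incubation in PBS pH 7.4, 2% DMSO. qHTS titration; percent inhibition Hill-fitted against Acetyl-MSTI/MSTI controls.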

In assay [10] the test system is Nanoluciferase (engineered Oplophorus gracilirostris luciferase). Kind of assay: Primary Nanoluciferase (NLuc) qHTS assay for identification of artifact compounds. (AID 1845222). Put shortly: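 Luminescence read-out of secreted NLuc in S16 cell conditioned medium (1:55); compounds tested with 15 min RT preincubation, then Nano-Glo substrate 1:100, 5 min. % inhibition vs no-enzyme and DMSO controls, 4-parameter Hill fit.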

Assay [11] can be described thus: Primary redox qHTS assay for identification of artifact compounds. (AID 1845223).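 Also: 0% = DMSO and 100% = reference compound.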 The essentials: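 Redox-cycling detection via DTT (250 uM final) oxidation coupled to Amplex Red (25 uM)/HRP (250 mU/mL) in HBSS. 15 min preincubation plus 30 min after DTT, room temperature. Ex/Em 525/598 nm; 4-parameter Hill fit against DMSO and 10 uM DA3003.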
Assay [12] is described as follows: NCATS anti-infectives library activity on HEK293 viability as a counter-qHTS vs the C. elegans viability qHTS (AID 1745854). Also: potency is read from the fitted curve at half-maximal effect. Put shortly:
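CellTiter-Glo luminescence, read on a CCD imager, scored viability of HEK293 cells after 24 hr compound exposure at 37C. Library tested in several concentrations, 1:5 steps, up to 41.7 uM; digitonin served as control.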

Phospholipid hydroperoxide glutathione peroxidase GPX4 (Homo sapiens), sequence (P36969 whole entry, looked up): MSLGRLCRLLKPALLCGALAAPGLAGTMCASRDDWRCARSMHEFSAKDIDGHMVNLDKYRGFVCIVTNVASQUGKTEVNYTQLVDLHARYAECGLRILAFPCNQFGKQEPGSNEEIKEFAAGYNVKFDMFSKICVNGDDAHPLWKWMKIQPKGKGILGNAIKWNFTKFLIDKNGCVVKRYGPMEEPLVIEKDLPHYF
Glutathione peroxidase 1 (Homo sapiens), sequence (P07203 whole entry, looked up): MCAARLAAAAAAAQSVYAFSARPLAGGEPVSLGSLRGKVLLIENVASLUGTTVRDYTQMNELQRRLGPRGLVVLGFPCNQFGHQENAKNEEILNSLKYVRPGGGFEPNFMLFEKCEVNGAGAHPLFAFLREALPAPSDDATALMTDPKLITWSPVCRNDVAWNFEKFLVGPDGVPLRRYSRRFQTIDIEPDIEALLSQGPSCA
Phenylethanolamine N-methyltransferase (Homo sapiens), sequence (P11086 whole entry, looked up): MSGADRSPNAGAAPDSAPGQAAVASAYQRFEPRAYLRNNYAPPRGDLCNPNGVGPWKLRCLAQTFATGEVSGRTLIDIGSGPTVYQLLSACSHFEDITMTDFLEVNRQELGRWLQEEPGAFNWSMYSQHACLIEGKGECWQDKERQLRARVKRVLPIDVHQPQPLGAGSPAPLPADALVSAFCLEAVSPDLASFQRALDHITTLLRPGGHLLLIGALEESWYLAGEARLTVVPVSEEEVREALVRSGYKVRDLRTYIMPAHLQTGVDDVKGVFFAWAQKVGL

Take `CN1CCN(C2CCC(n3cc(-c4ccc(Oc5ccccc5)cc4)c4c(N)ncnc43)CC2)CC1` (stereo not given): the Potency in [1] is 72.8 nM (active) and 74.2 nM (active). The results for the activity in assay [2], in assay [4] and in assay [5] were -15.7%, -13.2% and -72%, respectively. For the same compound, the activity change, negative = inhibition in assay [3] came to 0%. Further, the Potency result in assay [6], in assay [7], in [8], in assay [9], in assay [10] and in assay [11] was “inactive” throughout.
On to `CCC(C(=O)O)c1ccc(N2Cc3ccccc3C2=O)cc1` (stereo not given), for which, in [1], the Potency entry was “inactive”.
Take `O=C(O)c1c(O)c(-c2ccccc2)nc2ccccc12`: the Potency result in [1] is “inactive”.
`O=C(O)c1ccccc1NCCc1ccccc1`: in assay [1], the Potency entry was “inactive”.
With `Oc1ccc(CNc2ccccc2F)c2cccnc12`, the Potency in assay [1] is 4.09 µM (active); in [9], 3.77 µM (active). Moreover, the activity in [2] is -81.9%; in assay [4], -0.361%; in assay [5] it was 6.4%. In addition, the activity change, negative = inhibition in assay [3] stood at 2.39%. Further, the Potency result in [6], in assay [7], in [8] and in [10] was “inactive” throughout.
In the case of `C=C(C(=O)O)[C@@H]1CC[C@@]2(C)CC[C@H](O)[C@@]2(C(C)=O)C1`, the figures for the Potency in assay [1] and in assay [9] were 16.3 µM (active) and 11.9 µM (active), respectively. Moreover, the activity is -66.3% in [2], -3.52% in [4] and -3.81% in [5]. Moreover, in [3], the activity change, negative = inhibition is -6.04%. The Potency result in assay [6], in assay [7], in assay [8], in assay [10] and in assay [11] was “inactive” throughout.
Take `O=C(c1ccccc1)c1ccc2nc(NC(=O)c3csc(C4CCN(c5ncnc6ccsc56)CC4)n3)[nH]c2c1`: the values for the Potency in [1] and in assay [12] were 4.59 µM (active) and 10 µM (active), respectively. For the same compound, the activity is -7.12% in assay [2], -42% in assay [4] and -13.7% in [5]. The activity change, negative = inhibition in assay [3] came to 0.0948%. In addition, the Potency entry in assay [6], in assay [7], in assay [8], in assay [9], in assay [10] and in [11] was “inactive” throughout.
`CC1(C)[C@@H](O)CC[C@]2(C)[C@H]3CC=C4[C@@H]5C[C@](C)(C(=O)O)CC[C@]5(C)CC[C@@]4(C)[C@]3(C)CC[C@@H]12`: the Potency entry in assay [1], in assay [6], in assay [7], in assay [8], in [9] and in assay [10] was “inactive” each time. The Potency result in assay [11] is “inactive”. Moreover, the activity was -16.8% in [2], -38.7% in [4] and -42.7% in [5]. The Potency in assay [3] was 27.1 µM (active).
Take `C=C1C(=O)OC2C1CCC(=C)C1CC(OC(C)=O)C(=C)C12` (stereo not given): the Potency in assay [1] was 3.25 µM (active); in assay [9], 18.9 µM (active). The activity in [2] was -65.1%; in [4], -9.15%; in [5], -8.53%. Besides, in [3], the activity change, negative = inhibition is -10.4%. The Potency entry in assay [6], in assay [7], in assay [8] and in assay [10] was “inactive” in each case.
As to `COC(=O)C1=CO[C@@H](O[C@@H]2O[C@H](CO)[C@@H](O)[C@H](O)[C@H]2O)[C@H]2[C@@H]1CC(OC)O[C@@H]2C` (stereo not given in full), the Potency entry in assay [1], in [6], in [7], in assay [8], in assay [10] and in assay [11] was “inactive” in each case. Also, the activity in assay [2] was -63.3%; in assay [4], -1.72%; in assay [5], -2.32%. The activity change, negative = inhibition in assay [3] was -2.71% [at 29.8 µM]. Also, in assay [9], the Potency was 10.3 µM (active).
On to `C=C[C@H]1[C@H](O[C@@H]2O[C@H](CO)[C@@H](O)[C@H](O)[C@H]2O)OC=C(C(=O)OC)[C@H]1CCOC(=O)c1cc(O)c(O)c(O)c1`, for which the Potency entry in assay [1], in assay [6], in [7], in assay [8], in assay [10] and in assay [11] was “inactive” each time. The activity in assay [2] is -67.5%; in assay [4], 0.422%; in assay [5], -11.3%. Also, the activity change, negative = inhibition in assay [3] was found to be 1.49% [at 29.8 µM]. Moreover, in assay [9], the Potency was 0.922 µM (active).
